From PubChem
FEN1 inh = blocks human flap endonuclease 1. P39748. Recombinant FEN1 flap cleavage, fluorescence, 15 min. Potency, µM (top dose mostly 114 µM), for inactives: top-dose activity change, negative = inhibition, hits mostly inhibitors. actives 0.35% (n = 390,000). AID 588795; further: on the % scale 0 is the no-effect control and ±100 the full control effect; nearly all actives have a fitted effect of over 65% in size
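Enzyme 10 nM, 15 min RT preincubation with compound; start with substrate 50 nM final; reads at 0 and 15 min; qHTS titration, four-parameter Hill fit.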
POLH inh = DNA polymerase eta (human) inhibition; Potency, µM (highest dose often 114 µM), without a hit: at the top dose activity change, negative = inhibition, actives largely listed as inhibitors; Q9Y253; recombinant Pol eta, fluorescent DNA replication assay; AID 588591; actives 1.2% (n = 390,000); further: on the % scale 0 is the no-effect control and ±100 the full control effect
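Fluorescent replication assay: 50 nM final substrate added after a 15 min room-temperature compound preincubation with 10 nM enzyme. Signal taken at 0 min and again at 10 min.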
POLB inh = blocks human DNA polymerase beta activity | Potency, µM (top dose mostly 114 µM), for the others: at the top dose activity change, negative = inhibition, hits mostly inhibitors | Pol beta primer extension/strand displacement, fluorescence kinetic | AID 485314 | actives 1.3% (n = 340,000); further: on the % scale 0 is the no-effect control and ±100 the full control effect
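Human Pol beta at 10 nM; strand-displacement substrate 50 nM final. Compound exposure 15 min at room temperature before start, reaction 10 min at room temperature.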
POLK inh = DNA polymerase kappa (human) inhibition; Q9UBT6; purified Pol kappa, fluorescent DNA synthesis assay, 10 min; Potency, µM (titrated, usually from 107 µM), for inactives: at the highest dose activity, negative = inhibition, actives largely listed as inhibitors; actives 0.53% (n = 400,000); further: on the % scale 0 is the no-effect control and ±100 the full control effect
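Inhibition of 10 nM Pol kappa is measured by a fluorescent read-out at 0 and 10 min following addition of 50 nM substrate (final), with a 15-min room-temperature compound preincubation.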
POLI inh = inhibitors of human DNA polymerase iota | Q9UNA4 | Pol iota fluorescent replication assay, 10 min | Potency, µM (doses to about 115 µM), for the others: at the top dose activity, negative = inhibition, hits mostly inhibitors | actives 1% (n = 390,000)
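Pol iota at 10 nM preincubated 15 min with compounds at room temperature; reaction started with fluorescent substrate, 50 nM final. Fluorescence read kinetically at 0 and 10 min; buffer-only wells as negative control.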
WRN helicase inh = WRN helicase (human) inhibition; actives 0.46% (n = 360,000); Potency, µM (doses to about 114 µM), for inactives: at the top dose activity change, negative = inhibition, usual class: inhibitors; Q14191; WRN helicase unwinding, fluorescent forked duplex, kinetic; further: on the % scale 0 is the no-effect control and ±100 the full control effect; nearly all actives have a fitted effect of over 55% in size
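Enzyme (20 nM final) and test compound sit together 15 min at room temperature before substrate addition. Substrate is a single-forked duplex oligonucleotide (100 nM) labelled with fluorophore and quencher, with 2 mM ATP; helicase unwinding raises red fluorescence, read kinetically.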
Active calls of the source: *; i = inactive; ? = inconclusive; . = no result shown; [ ] = another dose, or the depositor's remark. Rows were chosen to be rich in hits. Some 2.4% of all compounds tested hit in one or more screens of this group. The call rests on the fitted dose curve; in most records, active means well fitted curve in the direction sought with a large enough effect; inconclusive means small, poorly fitted or top-dose-only effect, or another doubt; inactive means no such curve, though single readings can be large; an effect the other way counts as inactive or inconclusive. Potency means the concentration at half of the fitted maximal effect.

SMILES | FEN1 inh | POLH inh | POLB inh | POLK inh | POLI inh | WRN helicase inh
CC(C)CCC(=O)OC1CCC2C3CCC4=CC(=O)CC[C@]4(C)C3CC[C@]12C (stereo not given in full) | . | . | . | 2%[19.4 µM] | . | .
NCC(=O)c1ccc2ccccc2c1 | 5% | . | . | 1% | 15% | .
Cc1cc(N2CCOCC2)ccc1/C=C1\C(=O)NC(=O)N(c2ccccc2)C1=O | 5% | -7% | -18% | -5% | -20% | -6%
O=C1c2ccccc2C(=O)N1SC1CCCCC1 | -5% | -11% | 2% | 10% | ? | 50µM*
C=CCN1CCC23c4c5ccc(O)c4OC2/C(=N/N=C2\CCC4(O)C6Cc7ccc(O)c8c7C4(CCN6CC=C)C2O8)CCC3(O)C1C5 (stereo not given) | . | . | . | 0%[19.4 µM] | . | .
C=C/C(=C/C(=O)C[C@H](C)C[C@@H](C)CC[C@H](O)[C@H](C)C(=O)C[C@@H](O)[C@H](C)[C@@H](C)OC(=O)C[C@@H](O)C1=C(C)C(=O)OC1=O)CC | . | . | . | 4.7µM* | . | .
Cc1ccc(/C=C2/C(=O)NC(=O)N(CCc3ccc(F)cc3)C2=O)o1 | 5% | ? | 16% | -19% | ? | 50µM*
Nc1ccccc1C(=O)OC1CSC1 | -3% | ? | 56µM* | -2% | 9% | -16%[57.1 µM]
O=C(Oc1ccc([N+](=O)[O-])cc1)N1CCN(/[N+]([O-])=N/Oc2ccc([N+](=O)[O-])cc2[N+](=O)[O-])CC1 | -21% | . | . | -15% | ? | .
CCOc1ccc2c3c1O[C@H]1[C@@H](O)C=C[C@H]4[C@@H](C2)N(C)CC[C@@]341 | . | . | . | 5%[19.4 µM] | . | .
O=C1NC(=O)N(Cc2ccccc2Cl)C(=O)/C1=C/c1cccs1 | ? | ? | 7% | -21% | ? | ?
C[CH2][Hg][S]c1ccccc1C(=O)O | 22µM* | -12% | . | -17% | ? | -6%[11.6 µM]
C=C1C/C(=C\C)C(=O)O[C@@H]2CCN3CC=C(COC(=O)[C@@]1(C)O)[C@H]23 | . | . | . | -6%[12 µM] | . | .
NC(=O)CF | . | . | . | 19%[60.1 µM] | . | .
C/C(=C\[C@@H](N)C(=O)O)CP(=O)(O)O | . | . | . | -8%[19.4 µM] | . | .
COc1cc(N2CCOCC2)ccc1/C=C1\C(=O)NC(=O)N(Cc2ccc3c(c2)OCO3)C1=O | -14% | -10% | -8% | -12% | 98% | 50µM*
COc1cc2c(cc1OC)-c1c(OC)c(OC)cc3c1C(C2)N(C)CC3 (stereo not given) | -24% | -24% | -2% | -22% | 11µM* | 0%
O=C1NC(=O)N(Cc2ccc(F)cc2)C(=O)/C1=C/c1cccs1 | -16% | ? | 89µM* | -13% | ? | 40µM*
CCCOc1ccc(N2C(=O)CC(N3CCC(O)(c4cccc(C(F)(F)F)c4)CC3)C2=O)cc1 (stereo not given) | 3% | -17% | -1% | -2% | 22% | -2%
O=C1NC(=O)C(=Cc2ccc(-c3ccc(S(=O)(=O)N4CCOCC4)cc3)o2)C(=O)N1 | -27% | -14% | 20% | 0% | 25µM* | -11%
c1cc2cc(c1)C[n+]1ccc(c3ccccc31)NCc1ccc(cc1)CNc1cc[n+](c3ccccc13)C2 | . | . | . | -8%[19.4 µM] | . | .
CCOc1cc(/C=C2/C(=O)NC(=O)N(c3ccc(CC)cc3)C2=O)ccc1OC(=O)c1cccs1 | -1% | 45µM* | -13% | -3% | -18% | 50µM*
COc1ccc(/C=C/C=C2C(=O)NC(=S)NC2=O)cc1 | ? | 25µM* | . | -28% | ? | 45µM*
Cc1cc(=O)n(-c2ccccc2Cl)[nH]1 | -4% | -5% | 10% | 0% | 2.8µM* | -8%[11.6 µM]
